Results on 18 compounds are retold here after PubChem BioAssay (NCATS).

Records with an inconclusive call do not appear. A call without a number means that no potency is given here. Activity calls are given as the source filed them. The call rests on the fitted dose curve; in most records, active means well fitted cell-killing curve with a large enough effect; inconclusive means small, poorly fitted or top-dose-only effect; inactive means flat fitted curve, though single readings scatter.
Potency means the concentration at half of the fitted maximal effect.

A short description of the first assay: Cell Viability - LYMP1-003 - Assay at 24 hr (AID 963). The conditions noted are these: LYMP1-003 lymphoblastoid cell viability; series mostly up to 92.2 µM. The procedure, abridged: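 Cells seeded at 2500/well, 5 hr at 37 C; compounds added; 24 hr at 37 C; CellTiter-Glo added, 30 min room temperature; luminescence read. Decrease in ATP taken as cytotoxicity, AC50 from Hill modelling.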
For the compound `CCCCCCCCCCCCOS(=O)(=O)O`, the Potency entry was “inactive”.
Turning to `NCCNCCNCCN`, the Potency entry was “inactive”.
Same read-out and setting: in the case of `[Cl][In]([Cl])[Cl]` it was “inactive”; in that of `Nc1ccc(S(=O)(=O)Nc2nccs2)cc1`, “inactive”.
Consider `Oc1cccc(O)c1`, for which the Potency result was “inactive”.
Same read-out and setting: in the case of `CCCCOC(=O)c1ccc(O)cc1` it was “inactive”; in that of `C[C@]12C[C@H](O)[C@H]3[C@@H](CCC4=CC(=O)CC[C@@]43C)[C@@H]1CC[C@@H]2C(=O)CO`, “inactive”; in that of `Cc1cc(CC(=O)O)n(C)c1C(=O)c1ccc(Cl)cc1`, “inactive”.
Same read-out and setting: the entry for `CC1(C)[C@@H]2CC[C@@]1(C)C(=O)C2` is “inactive”; for `Cc1c(O)cccc1C(=O)N[C@@H](CSc1ccccc1)[C@H](O)CN1C[C@H]2CCCC[C@H]2C[C@H]1C(=O)NC(C)(C)C` it is 39.8 µM (active).
The same measure, in the same setting: in the case of `O=C1O[C@H]([C@@H](O)CO)C(O)=C1O` it was “inactive”; in that of `NCCNCCNCCNCCN`, “inactive”; in that of `CN(C)CCC=C1c2ccccc2CCc2ccccc21`, “inactive”.
As for `O=C1c2c(O)cccc2Cc2cccc(O)c21`, the Potency entry is “inactive”.
Same read-out and setting: in the case of `Cc1cc2nc3c(=O)[nH]c(=O)nc-3n(C[C@H](O)[C@H](O)[C@H](O)CO)c2cc1C` it was “inactive”; in that of `COc1ccccc1O`, “inactive”.
In the case of `CC12CCC(CC1)C(C)(C)O2`, the Potency entry was “inactive”.
Same read-out and setting: the entry for `NC(=O)c1ncn([C@@H]2O[C@H](CO)[C@@H](O)[C@H]2O)n1` is “inactive”.

Another assay is described as follows: Cell Viability - LYMP1-003 - Assay at 40 hr (AID 964). Further: nearly all actives have a fitted effect of over 60% in size. The conditions noted are these: LYMP1-003 lymphoblastoid viability; series mostly up to 92.2 µM. The procedure, abridged: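 Cells were seeded at 2500 per well and incubated 5 hr at 37 C. Compounds were added across a concentration series and left 40 hr at 37 C. CellTiter-Glo was added for 30 min at room temperature before luminescence reading.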
Regarding `CCCCCCCCCCCCOS(=O)(=O)O`, the Potency entry was “inactive”.
Still for that read-out and setting: in the case of `NCCNCCNCCN` it was “inactive”; in that of `[Cl][In]([Cl])[Cl]`, “inactive”; in that of `Nc1ccc(S(=O)(=O)Nc2nccs2)cc1`, “inactive”.
For the compound `Oc1cccc(O)c1`, the Potency entry is “inactive”.
Same read-out and setting: in the case of `CCCCOC(=O)c1ccc(O)cc1` it was “inactive”; in that of `C[C@]12C[C@H](O)[C@H]3[C@@H](CCC4=CC(=O)CC[C@@]43C)[C@@H]1CC[C@@H]2C(=O)CO`, “inactive”.
Still for that read-out and setting: in the case of `Cc1cc(CC(=O)O)n(C)c1C(=O)c1ccc(Cl)cc1` it was “inactive”; in that of `CC1(C)[C@@H]2CC[C@@]1(C)C(=O)C2`, “inactive”.
For `Cc1c(O)cccc1C(=O)N[C@@H](CSc1ccccc1)[C@H](O)CN1C[C@H]2CCCC[C@H]2C[C@H]1C(=O)NC(C)(C)C`, the Potency is 39.8 µM (active).
On the same count and under the same terms, the entry for `O=C1O[C@H]([C@@H](O)CO)C(O)=C1O` is “inactive”.
As for `NCCNCCNCCNCCN`, the Potency entry was “inactive”.
On the same count and under the same terms, in the case of `O=C1c2c(O)cccc2Cc2cccc(O)c21` it was “inactive”; in that of `Cc1cc2nc3c(=O)[nH]c(=O)nc-3n(C[C@H](O)[C@H](O)[C@H](O)CO)c2cc1C`, “inactive”.
With `COc1ccccc1O`, the Potency result was “inactive”.
For the compound `CC12CCC(CC1)C(C)(C)O2`, the Potency result is “inactive”.
